HT1080NT lethal = kills 2HG-producing HT-1080-NT fibrosarcoma cells; actives 1.6% (n = 360,000); Potency, µM (highest dose often 46.1 µM), for inactives: top-dose activity, negative = less viability, usual class: cytotoxic; AID 686970; HT-1080-NT fibrosarcoma viability, CellTiter-Glo ATP luminescence, 48 h;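 note: NT is the 2HG producing partner of a matched IDH1 knockdown line; potency is the fitted concentration of half-maximal effect; 0% = DMSO-treated cells and -100% = media-only wells without cells; nearly all actives have a fitted effect of over 55% in size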
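Luminescent CellTiter-Glo readout after 48 hours of compound exposure at 37 degrees C defined viability of HT-1080-NT cells. Activity was normalized to DMSO wells and cell-free media wells; concentration-response curves were fitted and assigned curve classes.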
TDP1 cell noCPT = qHTS for Inhibitors of human tyrosyl-DNA phosphodiesterase 1 (TDP1): qHTS in cells in absence of CPT; DT40 Tdp1-/- hTDP1 cells, no CPT, ATP luminescence, 48 h; Potency, µM (doses to about 46.2 µM), inactives show top-dose activity change, negative = growth inhibition, hits mostly inhibitors; actives 15% (n = 420,000); AID 686978, 2013; note: potency is the fitted concentration of half-maximal effect; nearly all actives have a fitted effect of over 55% in size
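Compound effects on proliferation are scored in DT40 Tdp1-/-;hTDP1 cells in the absence of CPT. ATP levels (CellTiter-Glo luminescence) are recorded after a ≥48 hr, 37 °C incubation.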
HT1080 IDH1KD tx = toxicity to HT-1080 IDH1 knockdown cells (counter line); Potency, µM (series often up to 46.1 µM), without a hit: at the top dose activity, negative = toxicity, most hits filed as cytotoxic; actives 2% (n = 360,000); HT-1080 IDH1 knockdown viability, ATP luminescence, 48 h; AID 686971;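 note: potency is the fitted concentration of half-maximal effect; 0% = DMSO wells and -100% = cell-free medium wells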
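Luminescent ATP read-out (CellTiter-Glo, 10 min at room temperature) after 48 h compound exposure at 37 °C gave viability of IDH1-knockdown HT-1080 cells. Activity was normalised to DMSO and cell-free wells, then fitted as concentration-response curves.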
uPA generation = blocks generation of uPA at the cell surface; cell surface uPA generation assay, qHTS; Potency, µM (top dose mostly 38.3 µM), inactives show at the top dose activity change, negative = inhibition, actives largely listed as inhibitors; actives 0.31% (n = 330,000); active = well fitted inhibition curve with a large enough effect; inconclusive = small, poorly fitted or top-dose-only effect; inactive = no such curve, though single readings can be large or run the other way; tested in mouse RAW 264.7 cells; note: potency is the fitted concentration of half-maximal effect; nearly all actives have a fitted effect of over 55% in size
TDP1 cell CPT = DT40-hTDP1 cell growth loss with CPT; actives 12% (n = 420,000); AID 686979; Potency, µM (top dose mostly 46.2 µM), for inactives: at the highest dose activity change, negative = growth inhibition, usual class: inhibitors; chicken DT40 Tdp1-/-;hTDP1 cells + 20 nM CPT, ATP luminescence, 48 h; note: potency is the fitted concentration of half-maximal effect; nearly all actives have a fitted effect of over 55% in size
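Chicken DT40 Tdp1-/- cells stably complemented with human TDP1 were seeded at 400 cells/well in medium containing 20 nM camptothecin, exposed to pin-transferred compounds, and grown at 37 °C for at least 48 hr. Viability was read as ATP luminescence.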
IL1B secr inh = inhibitors of inflammasome signaling (IL-1 beta secretion) | THP-1 LPS/ATP IL-1B secretion, AlphaLISA, 16 h; stronger effect = lower value | activity change, % at 57.5 µM | actives 4.7% (n = 360,000) | AID 743279; in the data active = activity change below about -50%; inconclusive = mostly about -30% to -49%
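THP-1 cells pretreated 1 hr with compounds (up to 57.5 uM final), then stimulated with LPS (250 ng/mL final) plus ATP (1.25 mM final); secreted IL-1B measured by AlphaLISA after 16 hr, decreased signal indicating inhibition.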
* hit, by the source's call; ? = inconclusive; nt = no result shown. Hits are enriched below; roughly 19% of the tested compounds scored in any of these assays. Unless noted, calls come from the whole dose curve; as a rule, active = well fitted curve in the direction sought with a large enough effect; inconclusive = small, poorly fitted or top-dose-only effect, or another doubt; inactive = no such curve, though single readings can be large; an effect the other way counts as inactive or inconclusive. Unless noted, % is set by controls: 0 for no effect and ±100 for the full control effect.

SMILES | HT1080NT lethal | TDP1 cell noCPT | HT1080 IDH1KD tx | uPA generation | TDP1 cell CPT | IL1B secr inh
CNC(=O)c1[nH]nc2c1CCc1ccccc1-2 | 12% | -22% | 6% | -5% | -7% | -17
COc1ccc(CN(Cc2ccco2)C(=O)COc2ccccc2Cl)cc1 | nt | 23µM* | nt | nt | ? | nt
Cc1cc2c(cc1C)NC(C)CC(=O)N2 (stereo not drawn) | 13% | -12% | 8% | -2% | -3% | -1
CC(C)(C)c1nc(SCC(=O)NC2CCCC2)c2ccccc2n1 | -14% | -25% | -17% | 3% | -24% | -62*
Cc1c(Cl)c([N+](=O)[O-])nn1CCCC(=O)Nc1c(Cl)cccc1Cl | 8% | ? | 9% | 2% | ? | 10
Cc1ccc(C(C)C)c(OCCNCCc2ccccc2)c1 | 0% | 23µM* | -5% | -5% | ? | -91*
O=C(CN(c1ccc(F)cc1)S(=O)(=O)c1ccccc1)NCCSC1CCCCC1 | ? | ? | ? | -7% | ? | -59*
COc1ccccc1N1CCN(C(=O)C2CCN(C(=O)c3cccc(Cl)c3)CC2)CC1 | -8% | ? | -4% | -4% | ? | 24
CCN(C(=O)c1cc2c(s1)-c1c(C)cccc1OC2)c1ccccc1F | nt | 21µM* | nt | nt | 21µM* | nt
COCCCNC(=S)N/N=C/c1ccccc1O | -2% | 0.58µM* | -6% | -15% | 2.6µM* | 4
Cc1cc(C)cc(NC(=O)Nc2ccc3nc(N4CCN(C)CC4)cc(C)c3c2)c1 | nt | 21µM* | nt | nt | 23µM* | nt
Cc1noc(/C=C/N(C)C)c1S(=O)(=O)N1CCCC(C(=O)Nc2ccc(F)cc2F)C1 (stereo not drawn) | -13% | ? | 0% | ? | ? | 0
CCn1ncc(Br)c1C(=O)Nc1cc([N+](=O)[O-])ccc1C | 5% | 6% | 4% | -5% | 10% | -9
CC(C)(C)c1ccc(/C=C/C(=O)Nc2ccc(S(N)(=O)=O)cc2)cc1 | nt | 8.2µM* | nt | nt | 6.5µM* | nt
O=S(=O)(Nc1cccc(-c2nnco2)c1)c1ccc(Cl)cc1 | -16% | -20% | -3% | 15% | -8% | 0
Cc1cc(C)n(C(C)CC(=O)Nc2cccc(C(F)(F)F)c2)n1 (stereo not drawn) | nt | ? | nt | nt | -26% | nt
CCN(C(=O)CSc1ccc2ccccc2n1)C1CCCCC1 | 19% | ? | 19% | 9% | ? | -69*
Cc1c(C)[n+](=O)c(C)c(C)n1[O-] | 4% | -7% | -1% | 4% | -3% | 16
CCOc1ccc(NS(=O)(=O)c2cc3c(cc2C)N(C)CCO3)cc1 | -13% | 21µM* | -14% | -14% | 21µM* | 52
COCCCn1c(C)cc(C(=O)COC(=O)C23CC4CC(CC(O)(C4)C2)C3)c1C | 7% | ? | 3% | -6% | 3% | 3
COc1ccc2c(c1)CCc1c(C(=O)Nc3c(C)nn(Cc4ccc(C)cc4)c3C)noc1-2 | nt | 9.2µM* | nt | nt | 10µM* | nt
O=C(Cn1cnc2ccccc2c1=O)N1CCN(c2ccccc2)CC1 | 2% | -8% | 4% | 3% | 8% | 2
CSc1ccccc1OCc1cc(C(=O)N(C)CCn2nc(C)cc2C)no1 | 14% | 21µM* | -7% | -7% | 15µM* | 20

Assay outcomes: PubChem BioAssay, National Center for Advancing Translational Sciences (NCATS)
